Experiment [1] addresses Mitogen-activated protein kinase 3 (Homo sapiens) (UniProt P27361). The conditions noted are these: at 1 µM.
Experiment [2] has as its target SRSF protein kinase 3 (Homo sapiens) (UniProt Q9UPE1). The conditions noted are these: at 0.1 µM.
The target is the same in experiment [3]. The conditions noted are these: at 1 µM.
Experiment [4] concerns the target Mitogen-activated protein kinase 14 (Homo sapiens) (UniProt Q16539). The conditions noted are these: at 0.1 µM.
Experiment [5] has the same target. The conditions noted are these: at 1 µM.
The target in experiment [6] is Mitogen-activated protein kinase 11 (Homo sapiens) (UniProt Q15759). The conditions noted are these: at 0.1 µM.
Mitogen-activated protein kinase 11 (Homo sapiens), sequence (Q15759 whole entry): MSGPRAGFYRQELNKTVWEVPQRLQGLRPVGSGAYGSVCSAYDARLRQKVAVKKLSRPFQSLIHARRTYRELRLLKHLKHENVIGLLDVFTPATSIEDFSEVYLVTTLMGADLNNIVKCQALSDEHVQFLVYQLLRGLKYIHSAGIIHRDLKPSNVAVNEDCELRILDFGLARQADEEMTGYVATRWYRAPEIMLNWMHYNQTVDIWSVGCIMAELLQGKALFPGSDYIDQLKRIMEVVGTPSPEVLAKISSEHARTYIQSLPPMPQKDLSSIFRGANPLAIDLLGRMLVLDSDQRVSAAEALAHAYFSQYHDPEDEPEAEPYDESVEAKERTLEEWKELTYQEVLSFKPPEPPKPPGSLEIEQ
For experiment [7], the target named is T1, Mitogen-activated protein kinase 13 (Homo sapiens) (UniProt O15264).
T1 sequence (whole entry): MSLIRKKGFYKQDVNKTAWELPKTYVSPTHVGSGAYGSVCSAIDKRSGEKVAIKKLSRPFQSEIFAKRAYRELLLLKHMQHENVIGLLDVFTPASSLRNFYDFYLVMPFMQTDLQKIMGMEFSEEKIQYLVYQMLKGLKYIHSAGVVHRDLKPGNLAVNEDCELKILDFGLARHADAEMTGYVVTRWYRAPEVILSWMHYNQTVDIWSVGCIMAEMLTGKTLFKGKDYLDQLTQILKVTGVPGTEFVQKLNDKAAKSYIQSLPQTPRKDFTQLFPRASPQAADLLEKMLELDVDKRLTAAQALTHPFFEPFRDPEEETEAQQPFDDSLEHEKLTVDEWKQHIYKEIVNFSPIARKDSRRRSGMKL
The conditions noted are these: at 0.1 µM.

Experiment [8] addresses T1, Mitogen-activated protein kinase 13 (Homo sapiens). The conditions noted are these: at 1 µM.
The target in experiment [9] is T2, Mitogen-activated protein kinase 12 (Homo sapiens) (UniProt P53778).
T2 sequence (whole entry): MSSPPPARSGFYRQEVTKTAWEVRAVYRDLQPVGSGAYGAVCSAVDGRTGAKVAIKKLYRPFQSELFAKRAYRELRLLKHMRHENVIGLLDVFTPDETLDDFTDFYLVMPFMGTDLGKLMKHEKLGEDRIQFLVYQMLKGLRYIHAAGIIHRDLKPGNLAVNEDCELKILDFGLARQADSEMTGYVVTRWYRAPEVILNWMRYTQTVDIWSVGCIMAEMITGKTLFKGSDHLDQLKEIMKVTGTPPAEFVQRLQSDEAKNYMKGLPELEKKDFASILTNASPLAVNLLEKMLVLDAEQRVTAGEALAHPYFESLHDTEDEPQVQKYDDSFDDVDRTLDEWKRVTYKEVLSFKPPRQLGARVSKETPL
The conditions noted are these: at 0.1 µM.

The target of experiment [10] is T2, Mitogen-activated protein kinase 12 (Homo sapiens). The conditions noted are these: at 1 µM.
Experiment [11] has as its target SRSF protein kinase 1 (Homo sapiens) (UniProt Q96SB4). The conditions noted are these: at 0.1 µM.
The target is the same in experiment [12]. The conditions noted are these: at 1 µM.
Experiment [13] deals with Phosphatidylinositol 4,5-bisphosphate 3-kinase catalytic subunit alpha isoform (Homo sapiens) (UniProt P42336). The conditions noted are these: at 0.1 µM.
Phosphatidylinositol 4,5-bisphosphate 3-kinase catalytic subunit alpha isoform (Homo sapiens), sequence (P42336 whole entry, canonical isoform): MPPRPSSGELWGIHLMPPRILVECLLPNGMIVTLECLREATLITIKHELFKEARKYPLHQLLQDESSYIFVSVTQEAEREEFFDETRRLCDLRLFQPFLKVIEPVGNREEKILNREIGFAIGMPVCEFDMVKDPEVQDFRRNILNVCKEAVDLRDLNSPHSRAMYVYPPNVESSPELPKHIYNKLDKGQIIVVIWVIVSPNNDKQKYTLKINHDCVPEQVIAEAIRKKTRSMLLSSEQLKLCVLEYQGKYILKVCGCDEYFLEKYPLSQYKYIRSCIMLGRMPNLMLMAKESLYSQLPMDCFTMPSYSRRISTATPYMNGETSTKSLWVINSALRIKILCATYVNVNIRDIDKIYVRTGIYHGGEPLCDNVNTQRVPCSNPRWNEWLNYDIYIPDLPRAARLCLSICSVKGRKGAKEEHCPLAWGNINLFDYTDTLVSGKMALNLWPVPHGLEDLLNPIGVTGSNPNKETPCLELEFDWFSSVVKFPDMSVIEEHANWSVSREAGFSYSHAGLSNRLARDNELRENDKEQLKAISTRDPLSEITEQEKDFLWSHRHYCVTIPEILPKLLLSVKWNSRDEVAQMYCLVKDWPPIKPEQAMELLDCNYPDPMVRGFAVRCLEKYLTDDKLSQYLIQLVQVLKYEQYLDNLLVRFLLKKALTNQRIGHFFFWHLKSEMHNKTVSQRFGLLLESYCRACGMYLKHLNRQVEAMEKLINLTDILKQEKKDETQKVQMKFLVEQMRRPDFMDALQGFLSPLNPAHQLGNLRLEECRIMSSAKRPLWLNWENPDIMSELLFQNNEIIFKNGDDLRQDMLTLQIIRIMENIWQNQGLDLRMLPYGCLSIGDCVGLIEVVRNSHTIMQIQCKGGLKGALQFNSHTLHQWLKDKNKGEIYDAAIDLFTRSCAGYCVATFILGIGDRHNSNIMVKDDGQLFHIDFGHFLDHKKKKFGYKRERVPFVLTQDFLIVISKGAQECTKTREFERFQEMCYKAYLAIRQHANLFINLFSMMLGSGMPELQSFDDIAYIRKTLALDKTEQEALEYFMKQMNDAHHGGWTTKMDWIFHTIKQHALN
For experiment [14] the target is unchanged. The conditions noted are these: at 1 µM.
The target of experiment [15] is T3, Phosphatidylinositol 4,5-bisphosphate 3-kinase catalytic subunit delta isoform (Homo sapiens) (UniProt O00329).
T3 sequence (whole entry): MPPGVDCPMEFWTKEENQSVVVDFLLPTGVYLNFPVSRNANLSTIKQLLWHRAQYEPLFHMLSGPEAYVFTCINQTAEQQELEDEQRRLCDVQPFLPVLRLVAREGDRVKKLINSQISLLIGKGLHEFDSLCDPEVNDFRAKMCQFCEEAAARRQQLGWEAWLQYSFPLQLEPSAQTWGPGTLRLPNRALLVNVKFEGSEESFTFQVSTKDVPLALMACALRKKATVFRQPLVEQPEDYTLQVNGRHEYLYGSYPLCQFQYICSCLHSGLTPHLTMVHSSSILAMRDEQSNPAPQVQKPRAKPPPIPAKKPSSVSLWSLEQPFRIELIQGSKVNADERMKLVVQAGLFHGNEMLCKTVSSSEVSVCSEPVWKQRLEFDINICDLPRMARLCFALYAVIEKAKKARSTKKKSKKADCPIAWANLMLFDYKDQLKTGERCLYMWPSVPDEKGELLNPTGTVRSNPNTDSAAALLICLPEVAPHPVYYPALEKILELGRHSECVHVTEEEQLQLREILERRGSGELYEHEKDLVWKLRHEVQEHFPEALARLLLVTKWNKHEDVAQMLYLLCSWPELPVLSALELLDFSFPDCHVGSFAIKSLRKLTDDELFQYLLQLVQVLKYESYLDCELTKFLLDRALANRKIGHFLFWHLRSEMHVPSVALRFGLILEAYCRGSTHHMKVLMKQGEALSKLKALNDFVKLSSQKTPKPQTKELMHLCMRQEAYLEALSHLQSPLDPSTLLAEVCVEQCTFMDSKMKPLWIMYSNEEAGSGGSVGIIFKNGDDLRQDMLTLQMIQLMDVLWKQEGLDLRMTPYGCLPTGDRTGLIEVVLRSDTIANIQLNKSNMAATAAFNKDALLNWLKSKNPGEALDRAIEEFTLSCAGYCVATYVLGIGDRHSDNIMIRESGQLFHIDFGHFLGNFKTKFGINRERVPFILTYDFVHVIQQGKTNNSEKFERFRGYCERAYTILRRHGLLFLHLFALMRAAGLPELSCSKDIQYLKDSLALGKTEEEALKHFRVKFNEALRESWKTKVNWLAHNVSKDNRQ
The conditions noted are these: at 0.1 µM.

In experiment [16] the target is T3, Phosphatidylinositol 4,5-bisphosphate 3-kinase catalytic subunit delta isoform (Homo sapiens). The conditions noted are these: at 1 µM.
In experiment [17] the target is Phosphatidylinositol 4-kinase beta (Homo sapiens) (UniProt Q9UBF8). The conditions noted are these: at 0.1 µM.
Phosphatidylinositol 4-kinase beta (Homo sapiens), sequence (Q9UBF8 2-816 limits assumed): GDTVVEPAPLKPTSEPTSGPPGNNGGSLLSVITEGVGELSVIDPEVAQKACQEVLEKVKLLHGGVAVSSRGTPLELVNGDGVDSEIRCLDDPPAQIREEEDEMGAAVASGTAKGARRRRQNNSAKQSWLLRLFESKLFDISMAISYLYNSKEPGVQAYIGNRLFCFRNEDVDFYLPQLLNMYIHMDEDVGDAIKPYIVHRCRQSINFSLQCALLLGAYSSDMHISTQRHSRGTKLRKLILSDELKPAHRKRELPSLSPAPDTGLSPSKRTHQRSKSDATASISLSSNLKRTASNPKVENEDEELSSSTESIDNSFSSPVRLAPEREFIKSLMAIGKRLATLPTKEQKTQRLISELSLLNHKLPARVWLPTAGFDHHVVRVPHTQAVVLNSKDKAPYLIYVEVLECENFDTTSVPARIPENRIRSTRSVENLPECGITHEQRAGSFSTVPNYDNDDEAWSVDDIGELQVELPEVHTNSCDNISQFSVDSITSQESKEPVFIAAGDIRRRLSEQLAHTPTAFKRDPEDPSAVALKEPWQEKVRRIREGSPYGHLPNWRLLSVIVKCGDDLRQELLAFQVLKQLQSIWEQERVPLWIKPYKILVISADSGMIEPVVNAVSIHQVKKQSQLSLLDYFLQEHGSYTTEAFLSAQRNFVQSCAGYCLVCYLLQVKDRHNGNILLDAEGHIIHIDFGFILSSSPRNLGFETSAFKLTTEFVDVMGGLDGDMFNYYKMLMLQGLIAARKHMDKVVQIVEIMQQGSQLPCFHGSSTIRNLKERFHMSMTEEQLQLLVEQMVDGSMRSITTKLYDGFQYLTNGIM
Experiment [18] has the same target. The conditions noted are these: at 1 µM.
In experiment [19] the target is Sphingosine kinase 1 (Homo sapiens) (UniProt Q9NYA1). The conditions noted are these: at 0.1 µM.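 Note: mean percent inhibition of SPHK1 activity, measured within the GSK PKIS screening panel.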
Sphingosine kinase 1 (Homo sapiens), sequence (Q9NYA1 whole entry): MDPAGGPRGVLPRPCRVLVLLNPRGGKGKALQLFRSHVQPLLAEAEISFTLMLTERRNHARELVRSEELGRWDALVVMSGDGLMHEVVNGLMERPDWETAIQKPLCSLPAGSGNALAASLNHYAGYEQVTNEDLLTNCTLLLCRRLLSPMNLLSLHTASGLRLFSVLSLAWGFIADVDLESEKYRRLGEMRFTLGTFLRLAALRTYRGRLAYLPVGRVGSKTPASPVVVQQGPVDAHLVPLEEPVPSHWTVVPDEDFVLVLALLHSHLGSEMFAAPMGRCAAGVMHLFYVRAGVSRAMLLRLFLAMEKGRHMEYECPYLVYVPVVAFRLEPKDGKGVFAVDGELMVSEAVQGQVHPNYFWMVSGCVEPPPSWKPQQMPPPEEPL
For experiment [20], the target named is Mitogen-activated protein kinase 11 (Homo sapiens) (UniProt Q15759). The conditions noted are these: at 1 µM.

SRSF protein kinase 1 (Homo sapiens), sequence (Q96SB4 whole entry): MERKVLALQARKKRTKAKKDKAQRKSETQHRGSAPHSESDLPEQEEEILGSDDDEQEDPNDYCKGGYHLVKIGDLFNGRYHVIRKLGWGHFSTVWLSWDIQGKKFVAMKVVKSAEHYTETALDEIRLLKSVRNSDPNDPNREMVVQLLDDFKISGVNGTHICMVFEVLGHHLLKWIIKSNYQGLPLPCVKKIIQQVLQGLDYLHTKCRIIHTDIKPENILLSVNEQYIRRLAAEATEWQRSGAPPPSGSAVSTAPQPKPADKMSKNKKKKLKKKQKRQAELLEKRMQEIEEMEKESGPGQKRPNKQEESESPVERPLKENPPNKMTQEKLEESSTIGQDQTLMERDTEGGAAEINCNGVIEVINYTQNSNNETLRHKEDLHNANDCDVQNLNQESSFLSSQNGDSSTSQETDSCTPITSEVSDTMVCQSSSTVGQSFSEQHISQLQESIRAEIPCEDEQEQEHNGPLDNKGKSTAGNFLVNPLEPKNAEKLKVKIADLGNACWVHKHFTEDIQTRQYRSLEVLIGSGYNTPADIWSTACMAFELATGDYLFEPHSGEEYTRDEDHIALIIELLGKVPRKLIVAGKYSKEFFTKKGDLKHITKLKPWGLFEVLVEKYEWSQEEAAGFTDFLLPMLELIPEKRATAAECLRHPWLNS
Mitogen-activated protein kinase 3 (Homo sapiens), sequence (P27361 whole entry): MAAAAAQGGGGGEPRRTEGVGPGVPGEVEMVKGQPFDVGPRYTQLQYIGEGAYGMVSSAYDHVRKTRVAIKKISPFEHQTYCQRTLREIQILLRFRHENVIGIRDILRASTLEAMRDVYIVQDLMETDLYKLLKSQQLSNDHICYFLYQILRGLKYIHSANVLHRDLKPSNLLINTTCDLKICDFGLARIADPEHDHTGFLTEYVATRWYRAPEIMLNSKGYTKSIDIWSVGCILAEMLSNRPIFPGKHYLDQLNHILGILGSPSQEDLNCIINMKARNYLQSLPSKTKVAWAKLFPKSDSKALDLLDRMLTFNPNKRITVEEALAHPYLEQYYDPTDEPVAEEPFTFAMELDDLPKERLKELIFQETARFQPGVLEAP
Mitogen-activated protein kinase 14 (Homo sapiens), sequence (Q16539 whole entry): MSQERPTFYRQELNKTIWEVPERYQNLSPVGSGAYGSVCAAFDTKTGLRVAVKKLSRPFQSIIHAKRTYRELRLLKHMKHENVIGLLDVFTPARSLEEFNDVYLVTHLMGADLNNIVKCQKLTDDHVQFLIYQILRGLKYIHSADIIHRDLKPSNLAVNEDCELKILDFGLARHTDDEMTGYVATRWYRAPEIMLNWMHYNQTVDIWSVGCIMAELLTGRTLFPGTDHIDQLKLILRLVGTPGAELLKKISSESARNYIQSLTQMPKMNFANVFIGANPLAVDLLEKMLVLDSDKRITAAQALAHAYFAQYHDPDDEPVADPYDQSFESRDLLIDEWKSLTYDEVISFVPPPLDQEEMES
SRSF protein kinase 3 (Homo sapiens), sequence (Q9UPE1 whole entry): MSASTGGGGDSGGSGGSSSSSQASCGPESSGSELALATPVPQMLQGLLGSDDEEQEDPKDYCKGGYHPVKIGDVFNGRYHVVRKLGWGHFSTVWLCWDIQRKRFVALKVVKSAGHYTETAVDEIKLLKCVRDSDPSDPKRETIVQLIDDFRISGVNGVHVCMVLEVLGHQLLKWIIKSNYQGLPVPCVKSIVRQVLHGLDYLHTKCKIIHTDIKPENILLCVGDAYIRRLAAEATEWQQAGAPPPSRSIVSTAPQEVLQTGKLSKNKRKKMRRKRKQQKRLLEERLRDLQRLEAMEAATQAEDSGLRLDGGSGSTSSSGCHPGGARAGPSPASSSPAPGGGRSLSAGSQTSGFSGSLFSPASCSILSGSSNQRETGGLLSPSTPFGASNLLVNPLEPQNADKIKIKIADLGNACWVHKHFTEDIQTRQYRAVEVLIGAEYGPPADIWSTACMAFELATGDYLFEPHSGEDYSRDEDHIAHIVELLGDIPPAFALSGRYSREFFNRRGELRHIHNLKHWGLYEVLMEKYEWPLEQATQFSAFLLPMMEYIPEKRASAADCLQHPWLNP

`CN(C)c1cc2c(Nc3ccc4nc(Cc5ccccc5)[nH]c4c3)ncnc2cn1`: the inhibition was 4.66% in experiment [1]; -0.28% in experiment [2]; -1.52% in [3]; 6.65% in experiment [4]; 9.66% in experiment [5]; 1.34% in [6]. The inhibition in experiment [7] was 1.99%; in experiment [8], 5.16%; in experiment [9], 5.41%; in experiment [10] it was 2.45%; in [11], -1.74%; in experiment [12] it was -1.6%. For the same compound, the inhibition in experiment [13] was 7%; in [14] it was 8.83%; in experiment [15], 7.22%; in experiment [16], 8.91%; in [17] it was -2.6%; in experiment [18], 5.38%. For the same compound, the inhibition in experiment [19] was -1.38%.

Take `COc1ccc(COc2ccc(Cc3cnc(N)nc3N)cc2OC)cc1`: the inhibition in experiment [1] amounted to 0.29%; in [2], 2.01%; in experiment [3] it was 0.79%; in experiment [4] it was 0.58%; in experiment [5], 4.45%; in experiment [6], 2.44%. The inhibition was 1% in experiment [20]; 0.37% in experiment [8]; -1.2% in [9]; 1.41% in experiment [10]; -0.52% in experiment [11]; -2.52% in [12]. The inhibition in [13] is 0.14%; in experiment [14], 1.07%; in [15] it was -0.96%; in experiment [16] it was 0.68%; in experiment [17] it was 2.15%; in experiment [18] it was -1.98%. In addition, the inhibition in [19] was -3.33%.

As to `COc1cc(C=NNc2ncnc3c2cnn3-c2ccccc2)ccc1O`, the inhibition in experiment [1] turned out to be 1.84%; in [2], 2.22%; in experiment [3], 4.19%; in [4], 4.51%; in experiment [5], 10.7%; in experiment [6] it was 3.59%. In addition, the inhibition in experiment [20] is 9.09%; in [7] it was 3.08%; in experiment [8], 7.17%; in experiment [9] it was 1.85%; in experiment [10] it was 5.79%; in experiment [11] it was -0.73%. Moreover, the inhibition was 0.63% in [12]; 6.59% in experiment [13]; 15.9% in [14]; 8.17% in experiment [15]; 18% in experiment [16]; -0.81% in experiment [17]. In addition, the values for the inhibition in experiment [18] and in [19] were -0.12% and -0.86%, respectively.

In the case of `NS(=O)(=O)c1ccc(N/N=C2\C(=O)Nc3ccc(C(=O)NCCc4c[nH]cn4)cc32)cc1`, the inhibition in experiment [1] is 7.89%; in experiment [2], 1.31%; in experiment [3], -0.05%; in experiment [4], 5.71%; in experiment [5], 8.13%; in experiment [6], 3.37%. Further, the inhibition in [20] is 6.34%; in experiment [7], -1.15%; in experiment [8], 4.35%; in [9], 4.17%; in experiment [10], 2.64%; in experiment [11], -1.35%. Moreover, the inhibition in [12] is -0.63%; in experiment [13], 2.2%; in [14], 4.76%; in experiment [15], 1.71%; in experiment [16], 2.03%; in [17], -6.38%. Moreover, the inhibition in experiment [18] was -1.44%; in experiment [19], -1.35%.

Consider `NC(=O)c1cccc(Nc2nccc(Nc3cccc4[nH]ncc34)n2)c1`, for which the inhibition in [1] is 1.82%; in experiment [2], 0.19%; in experiment [3] it was 3.95%; in experiment [4], 4.23%; in experiment [5], 2.87%; in experiment [6], -1.99%. Besides, the inhibition in experiment [20] was 3.32%; in experiment [7], -0.37%; in experiment [8] it was 1.26%; in [9], -1.53%; in experiment [10], 1.3%; in [11], 1.99%. Besides, the inhibition is 2.55% in experiment [12]; -1.08% in [13]; 6.41% in [14]; 1.39% in experiment [15]; 10.7% in experiment [16]; 4.75% in [17]. The inhibition in experiment [18] was 10.2%; in experiment [19], -1.36%.

For `Cc1ccc(NC(=O)c2ccnc(N3CCCC3)c2)cc1-c1ccc(C(=O)NCC2CC2)cc1`, the inhibition in experiment [1] is 3.65%; in [2] it was -0.5%; in experiment [3], -0.3%; in experiment [4], 38.3%; in experiment [5] it was 79.6%; in [6] it was 40.9%. Also, the inhibition was 78.9% in [20]; 3.45% in experiment [7]; 5.79% in [8]; 4.49% in experiment [9]; 4.14% in experiment [10]; -2.03% in experiment [11]. Further, the inhibition is -3.61% in experiment [12]; 4.02% in experiment [13]; 14.5% in experiment [14]; 3.4% in experiment [15]; 14.4% in [16]; -4.29% in experiment [17]. Further, the inhibition in experiment [18] was -0.13%; in experiment [19], -0.32%.

Source of the values: ChEMBL document CHEMBL1961873, “Compounds: GSK PKIS; Assays: Nanosyn kinase panel” (2012).
